Where “and” joins values, the source holds several entries; their conditions need not be identical. Equal entries are not always repeated. Compounds without any hit were thinned out: in the full panel of roughly 79,000, 15% have a hit. No stated cut-off is given here; in the data, active means growth inhibition above about 70%; inactive means the rest.
What was measured:
[1] = NCI Yeast Anticancer Drug Screen. Data for the rad50 strain (AID 155);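 further: 0% = growth of vehicle-only cultures of the same strain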; conditions: S. cerevisiae rad50 strain growth inhibition, hits give high values; at 50.0 µM unless noted
How it was run: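 A DNA repair-deficient yeast mutant serves as the test organism; compound-induced growth inhibition is calculated against vehicle-treated cells.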

[2] = NCI Yeast Anticancer Drug Screen. Data for the mec2-1 strain (AID 157); conditions: S. cerevisiae mec2-1 strain, hits give high values; at 50.0 µM unless noted
How it was run: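 Cells of the genetically defined mec2-1 yeast strain are incubated with test compound. Inhibition of growth is calculated against vehicle-treated controls.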

[3] = NCI Yeast Anticancer Drug Screen. Data for the sgs1 mgt1 strain (AID 161);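 further: 0% = growth of cultures given vehicle only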; conditions: S. cerevisiae sgs1 mgt1 strain, hits give high values; at 50.0 µM unless noted
How it was run: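 Mutant yeast exposed to compound; growth scored against vehicle-only wells.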

[4] = NCI Yeast Anticancer Drug Screen. Data for the cln2 rad14 strain (AID 165);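 further: 0% = growth equal to vehicle treated cultures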; conditions: S. cerevisiae cln2 rad14 strain, hits give high values; at 50.0 µM unless noted
How it was run: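 The screen exposed genetically defined yeast (cln2 rad14) to test compounds and scored growth inhibition relative to vehicle-treated controls.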

[5] = NCI Yeast Anticancer Drug Screen. Data for the bub3 strain (AID 167); conditions: S. cerevisiae bub3 mutant strain, hits give high values; at 50.0 µM unless noted
How it was run: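 Inhibition values come from growth of compound-treated mutant yeast normalised to vehicle-treated controls.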

[6] = NCI Yeast Anticancer Drug Screen. Data for the mlh1 rad18 strain (AID 175); conditions: S. cerevisiae mlh1 rad18 strain growth inhibition, hits give high values; at 50.0 µM unless noted
How it was run: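 Compound-treated yeast growth, normalised to vehicle controls. Strain bears defined DNA repair mutations.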

Measured: growth inhibition

CCCCOC/N=C(/N)NC#N
inactive: [1] 10.9% | [2] 2.15% | [3] -5.2% | [4] 28.6% | [5] -4.1% | [6] 17.7%

Cc1c2ccncc2c(C)c2c1[nH]c1ccc(O)cc12
inactive: [1] 16.9% | [2] 14.2% | [3] 43.9% | [4] 23.6% | [5] 19.5% | [6] 58.9%

CCCCCCCCCCCCCCCc1ccc(N)c(OC2OC(CO)C(O)C(O)C2O)c1 (centres undefined)
inactive: [1] -2.15% and -16.8% | [2] 6.7% and -18.2% | [3] 8.8% and 8.55% | [4] -8.15% and -28.3% | [5] -5.6% and 0.95% | [6] 18.1% and -0.4%

SCCNCc1ccccc1
inactive: [1] 20.9% | [2] -13.1% | [3] 6.9% | [4] 9.85% | [5] 6.9% | [6] 10.2%

COc1cc2c(c(OC)c1OC)-c1ccc(SC)c(=O)cc1[C@@H](NC(=O)CCl)CC2
inactive: [1] -2.1% | [2] 19.6% | [3] 0.5% | [4] 6.85% | [5] 16.6% | [6] 15.6%

CNc1cc(C(C)C)ccc1C
inactive: [1] 4.1% | [2] 8.75% | [3] 10.7% | [4] 0.85% | [5] 17.1% | [6] 3.25%

CN(C)Cc1ccccc1CC1(O)CCCC1
inactive: [1] 19.6% | [2] -2.75% | [3] -4.3% | [4] -10.1% | [5] 0.3% | [6] -12.5%

Cc1cc(C(c2ccccc2)n2c3ccccc3c3ccccc32)cc(C)c1O (centres undefined)
inactive: [1] 6.5% | [2] 11.3% | [3] 8.45% | [4] 0.25% | [5] -7.55% | [6] 16.4%

CCOC(=O)Cn1cncc1C
inactive: [1] -33.6% | [2] -6.6% | [3] -13.5% | [4] -73.6% | [5] -3.4% | [6] -7.1%

COc1cc(C(O)C2C(=O)OCC2C2(c3ccc4c(c3)OCO4)SCCCS2)cc(OC)c1OC (centres undefined)
inactive: [1] 36.1% and -8.8% | [2] -2.8% and -8.95% | [3] 35.4% and -21.5% | [4] 7.2% and 1.7% | [5] 10.1% and -2.95% | [6] 1.45% and 17.2%

COc1cccc2cc3c(cc12)C(=O)C(C)=C(C)C3=O
inactive: [1] -1.65% | [2] -3.6% | [3] -3.45% | [4] -9.25% | [5] 6.8% | [6] 2.55%

O=C(c1ccccc1)N1c2ccc([N+](=O)[O-])cc2Sc2cc([N+](=O)[O-])ccc21
inactive: [1] 16.7% | [2] -3.45% | [3] 33.6% | [4] 8.35% | [5] -10.7% | [6] 13.1%

CCCCCCCNC(=O)C(C)Br (centres undefined)
inactive: [1] 17.6% | [2] 26.6% | [3] 16.6% | [4] -41.9% | [5] 19.7% | [6] 22.1%

CCC(=O)Oc1ccc(C(=O)c2ccc(OC(=O)CC)cc2)cc1
inactive: [1] 5.05% | [2] -24.9% | [3] 13.8% | [4] 11.4% | [5] 8.05% | [6] 4.1%

C=CCCn1nc(-c2ccccc2)oc1=O
inactive: [1] -8.35% | [2] -28.5% | [3] -19.2% | [4] -2.75% | [5] -26.9% | [6] 6.1%

NC(=S)Nc1nnc(-c2ccc(-c3nnc(NC(N)=S)o3)cc2)o1
inactive: [1] 18.4% | [2] 6.65% | [3] -21.2% | [4] 5.35% | [5] 2.05% | [6] -8.05%

CC(=O)c1cccc(NC(=O)Nc2ccc(F)c([N+](=O)[O-])c2)c1
inactive: [1] 7.3% | [2] 22.9% | [3] 21.9% | [4] 3.25% | [5] 36.5% | [6] 2.75%

O=[N+]([O-])c1ccc(N/N=C2/CC3CCC2C3)c([N+](=O)[O-])c1 (centres undefined)
inactive: [1] -4.3% | [2] -21.4% | [3] 0.8% | [4] -7.05% | [5] 5.6% | [6] 0.55%

c1cnc2c(c1)Oc1nc3ccccc3nc1S2
inactive: [1] 2.25% | [2] 6% | [3] 3.9% | [4] 35.9% | [5] 8.9% | [6] 23.1%

— PubChem BioAssay (NCI)
